# Reference: PubChem BioAssay AID902 (National Center for Advancing Translational Sciences (NCATS), 2007)
# The campaign covered roughly 130,000 compounds. About 1,900 (1.5%) were called active. Entries that show only a call come without a potency. Not shown: some 5% with an inconclusive outcome. Many of the other results were omitted from the sample, so actives are more common in it than they were. Values without a mark were called inactive. Calls come from the whole dose curve; as a rule, active = well fitted cell-killing curve with a large enough effect; inconclusive = small, poorly fitted or top-dose-only effect; inactive = no such curve, though single readings can be large or run the other way.
# Test: qHTS Screen for Compounds that Selectively Target Cancer Cells with p53 Mutations: Cytotoxicity of p53ts Cells at the Nonpermissive Temperature; note: nearly all actives have a fitted effect of over 55% in size
# Settings: H1299-p53A138V viability at 39C, ATP luminescence, 24 h; series mostly up to 46.1 µM
# Text: NIH Chemical Genomics Center [NCGC] NIH Molecular Libraries Screening Centers Network [MLSCN] MLSCN Grant: 1 X01 MH079844-01 Assay Submitter (PI): Dr. SUN, YI, University of Michigan NCGC Assay Overview: Synthetic Lethal Screen for Compounds to Kill Cancer Cells with p53 Mutation. Tumor suppressor gene p53 serves as a major cellular barrier against tumorigenesis. […] The goal of this screening is to identify small molecule probes that selectively kill cancer cells with mutations in p53. This screening was carried out using two lines of H1299 lung cancer cells. The H1299-p53 A138V line express a temperature sensitive p53 mutant (p53ts) in which the mutant p53 protein (A138V) is in the mutant confirmation when grown at 39C (the nonpermissive temperature) and in the wild type conformation when grown at 32C (the permissive temperature). A H1299-neo line (p53 null) grown at both 39C and 32C were used as counter-screens to filter out false positive associated with temperature shifting. The small molecular compounds that selectively target mutant p53-containing cancer cells were selected as candidate probes for further study. A cytotoxicity assay based on the measurement of ATP contents in cells was used in this screen. Concentration-responses of all the compounds in the library collection were determined in qHTS using the cell lines and temperature conditions as above.
# NCGC Assay Protocol Summary: Both the H1299-p53A138V and H1299-neo cell lines were provided by Dr.Yi Sun, a PI at the University Michigan. The cells were maintained and cultured at 37C. The resuspended frozen cells were used to plate the cells in the 1536-well assay plates at a density of 600 cells per well in 5 ul medium. The assay plates with the cells were incubated at 37C for 16 to 30 hours before the experiments. The library compounds in DMSO solution were added to the cells in assay plates and incubated 24 hours at 39C (for mutant p53 conformation) or 32C (for normal p53 conformation as control). An ATP_lite assay kit (PerkinElmer) was used to determine the cell viability. Tomaxifen (100uM) was used as the positive control for cell killing. Data were normalized to the controls for basal activity (DMSO only) and 100% killing (100uM tamoxifen). AC50 values were determined from concentration-response data modeled with the standard Hill equation. P53 assay protocol: 1. Reagent; 5 uL H1299-p53A138V or H1299-neo cell cells/well 2. Time; overnight; 37C incubation 3. Compounds; 23 nL; 5.9 nM to 46 uM 4. Controls; 23 nL; Tamoxifen 100 uM 5. Time; 24 hr; 39C incubation 6. Reagent; 3 uL; ATP_Lite reagent 7. Time; 20 min; Room Temperature 8. Detection; Luminescence; Viewlux plate reader Keywords: p53, synthetic lethal, cancer, cell viability, cytotoxicity, H1299 cell line, luminescence, MLSMR, MLSCN, NIH Roadmap, qHTS, NCGC
# Potency is the fitted concentration of half-maximal effect.
Structure (SMILES),Potency,"activity change, negative = cell killing"
CCCCN1C2CCC1CC(OC(c1ccc(F)cc1)c1ccc(F)cc1)C2 (stereo not given),12.6 µM (active),
CC(C)(Cc1c[nH]c2ccc(Cl)cc12)NCCOc1ccccc1OCC1CC1,25.1 µM (active),
c1csc(CN2CC3(CCNCC3)C2)n1,inactive,
O=C1C2CCN(CC2)C1(CO)CO,inactive,
CC(=O)OC1C2CCC3C1(CC(O)[C@@]1(O)[C@@H](CC(O)C1(C)C)[C@]3(C)O)C[C@@]2(C)O (stereo not given in full),inactive,
CCN(CC)CCn1ncc2c(N)ncnc21,,-0.868% [at 9.22 µM]
NCCc1c[nH]c2ccc(O)cc12,inactive,
CN1C2CC3CC1C(O3)C2O (stereo not given),inactive,
Cc1ccc(-n2c(/C=C/c3cccc(C(F)(F)F)c3)nc3ccccc3c2=O)cc1,inactive,
C=CCSSCC=C,inactive,
C[C@]12CC[C@H](O)C[C@@H]1CC[C@H]1[C@H]2CC[C@]2(C)C(=O)CC[C@@H]12,inactive,
CCN1C[C@]2(C)CC[C@H](O)[C@@]34[C@@H]5CC6[C@@H](OC)C[C@@](O)([C@@H]5[C@@H]6O)[C@H](C[C@@H]23)[C@H]14,inactive,
Clc1ccc([C@@H]2C[C@H]3CC[C@@H]2N3)cn1,inactive,
C/C(=C\C=C/[C@@H](C)C(=O)O)[C@H]1CN[C@H](C(=O)O)[C@@H]1CC(=O)O,inactive,
Fc1ccc(C(OCCN2CCN(C/C=C\c3ccccc3)CC2)c2ccc(F)cc2)cc1,31.6 µM (active),
Cc1ccc(N2C(=O)NC(=O)C(CCc3ccncc3)(Cc3cccc(Cl)c3Cl)C2=O)cc1 (stereo not given),inactive,
CC[C@@H]1CN2CC[C@@H]1C[C@H]2[C@H](O)c1ccnc2ccc(OC)cc12,inactive,
CC1=CC(=O)C2=C(C)C[C@H](O)[C@H]3[C@H](C)C(=O)O[C@@H]3C12 (stereo not given in full),inactive,
O=C(NC(c1ccc(Cl)cc1)P(=O)(Oc1ccccc1)Oc1ccccc1)OCc1ccccc1 (stereo not given),inactive,
O=C(N/N=C/c1c(O)n(Cc2ccccc2)c(=O)[nH]c1=O)c1ccccc1,inactive,

Structure (SMILES),Potency,"activity change, negative = cell killing"
Cn1cc(/C=C/c2nc3ccccc3c(=O)n2-c2ccccc2)c2ccccc21,inactive,
O=C(Nc1ccc(Cl)cc1C(=O)c1ccccc1)c1cc(Cl)cc(Cl)c1,inactive,
COc1ccc(NC(=O)Nc2cccc3cccnc23)cc1,15.8 µM (active),
COc1ccc(C2Oc3c(I)c(OC)cc(OC)c3CC2O)cc1OC (stereo not given),inactive,
C[C@@]12CCC3C(CC[C@@H]4CC(O)CC[C@@]34C)C1CCC2O (stereo not given in full),inactive,
Clc1ccc(C(c2ccc(Cl)cc2)n2cc[n+](C[C@@H](OCc3ccc(Cl)cc3Cl)c3ccc(Cl)cc3Cl)c2)cc1,15.8 µM (active),
CN(C)C(=O)Oc1cc(OC(=O)N(C)C)cc(C(O)CNC(C)(C)C)c1 (stereo not given),inactive,
N#Cc1c(Cl)c(Cl)c(Cl)c(C#N)c1Cl,6.31 µM (active),
C[C@@]1([C@@H](NP(=O)(c2ccccc2)c2ccccc2)c2ccccc2)C[C@H]1CCO,inactive,
COc1cc(C(c2c(O)c3ccccc3oc2=O)c2c(C)n(C)n(-c3ccccc3)c2=O)ccc1O (stereo not given),inactive,
Cc1cccc(Cn2cccc(C(=O)Nc3ccc4c(c3)OCCO4)c2=O)c1,inactive,
CCC(C)C(=O)O[C@@H]1C[C@@]2(C)C(c3ccoc3)OC(=O)CC23OC2(C)O[C@@]14[C@@]1(C)C(CC(=O)OC)C5(C)CC1(O)C(O)(C5OC(=O)C1(C)OC1C)C(OC(C)=O)[C@@]34O2 (stereo not given in full),inactive,
CC[C@@](O)(C(=O)O)c1cc2n(c(=O)c1CO)Cc1cc3ccccc3nc1-2,,11.1% [at 9.22 µM]
CC(C)(c1ccc(OC[C@@H]2CO2)cc1)c1ccc(OC[C@H]2CO2)cc1,12.6 µM (active),
CC(C)Oc1ccc(NC(=O)c2cc3ccccc3o2)cc1,6.31 µM (active),
COc1cc2c(cc1OC)[C@@H]1C(=O)c3ccc(O)c(CC=C(C)C)c3OC1CO2 (stereo not given in full),inactive,
Cn1c(O)c(C=NCCN2CCNCC2)c(=O)n(C)c1=O,inactive,
Cc1nnc(NC(=O)c2cccn(Cc3cccc(F)c3)c2=O)s1,inactive,
CC(C)(O)/C=C\C(=O)[C@](C)(O)[C@H]1[C@H](O)C[C@]2(C)[C@@H]3CC=C4[C@@H](C=C(O)C(=O)C4(C)C)[C@]3(C)C(=O)C[C@@]12C,,-1.33% [at 9.22 µM]
CCN(CC)c1ccc(C2C(C(N)=O)=C(C)Nc3nc(SCc4ccccc4)nn32)cc1 (stereo not given),inactive,
